SENP6 inh – blocks the human protease SENP6; Q9GZR1; inhibition, % at 10 µM; hit rate 1.8% among 330,000; Recombinant SENP6 catalytic domain, aminoluciferin luminescence;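 active means inhibition above about 50% at the single tested dose, limit read from the data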;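 further: plate controls were DMSO wells with enzyme for no effect and DMSO wells lacking enzyme for full effect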
SENP8 block-1 – blocks the human protease SENP8 | Q96LD8 | purified SENP8, Z-RLRGG-aminoluciferin cleavage, luminescence | inhibition, % at 10 µM | hit rate 1.2% among 330,000 | AID 2540; in the data active means inhibition above about 50%
TRAIL sens C8 – caspase-8 TRAIL sensitization; NB7+C8 cells + TRAIL, ATPlite viability luminescence; inhibition (viability loss, TRAIL sensitization), % at 10 µM; hit rate 1% among 360,000; AID 624354;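 active means compounds causing at least 50% loss of cell viability in the single-dose screen, relative to plate controls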
PPC-1+TRAIL kill – compounds killing PPC-1 cancer cells with TRAIL present (potentiator screen, no TRAIL-free arm); hit rate 0.41% among 220,000; AID 1443; cell killing (% activity), % at 4 µM or 5 µM; PPC-1 cells + TRAIL, ATPLite viability luminescence;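 active means cell killing above 50% in the first pass at 4 µM, then a duplicate retest at 5 µM averaging 50% or more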;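 further: plate controls were cells with TRAIL plus DMSO for no effect and medium-only wells lacking cells for full effect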
SENP7 inh – inhibitors of human SENP7 protease; Q9BQF6; recombinant SENP7, Z-RLRGG-aminoluciferin luminescence, 40 min; inhibition, % at 5 µM; hit rate 1.5% among 330,000; AID 434973;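 active means inhibition above about 50% at the single test dose, limit read from the data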;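 further: plate controls were DMSO with enzyme for no effect and no enzyme buffer wells for full effect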
Target sequence (Q9BQF6 706-1050 limits assumed): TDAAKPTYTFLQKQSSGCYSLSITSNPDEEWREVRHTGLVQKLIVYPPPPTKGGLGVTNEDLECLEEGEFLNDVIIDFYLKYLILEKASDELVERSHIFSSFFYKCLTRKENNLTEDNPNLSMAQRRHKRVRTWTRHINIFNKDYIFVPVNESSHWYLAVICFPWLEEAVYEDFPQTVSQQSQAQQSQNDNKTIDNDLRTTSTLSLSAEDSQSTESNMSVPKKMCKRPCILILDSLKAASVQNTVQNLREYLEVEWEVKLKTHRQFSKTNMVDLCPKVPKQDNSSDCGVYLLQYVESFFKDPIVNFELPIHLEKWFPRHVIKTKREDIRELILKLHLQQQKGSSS
SENP8 block-2 – inhibitors of human SENP8 protease; Q96LD8; recombinant SENP8, Nedd8 substrate fluorescence; inhibition, % at 20 µM; hit rate 0.64% among 360,000; in the data active means inhibition mostly above about 40%, no sharp cut-off; inactive means mostly below about 27%
SENP8 conf – human SENP8 inhibition, confirmed. shares compounds with SENP7 inh. Recombinant SENP8, Z-RLRGG-aminoluciferin luminescence, 60 min. inhibition, % at 12.5 µM. hit rate 40% among 6,200. AID 488912;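 active means mean inhibition across replicates above about 50%, limit read from the data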
SENP6 confirm – confirmation of human SENP6 protease inhibitors; shares compounds with SENP7 inh; recombinant SENP6, Z-RLRGG-aminoluciferin luminescence; inhibition, % at 12.5 µM; hit rate 58% among 6,200
SENP7 confirm – confirmation of human SENP7 protease inhibitors. shares compounds with SENP7 inh. recombinant SENP7, Z-RLRGG-aminoluciferin luminescence, 40 min. inhibition, % at 12.5 µM. AID 488917. hit rate 69% among 6,200
Casp3 select – caspase-3 inhibition (SENP selectivity assay); hit rate 60% among 6,200; shares compounds with SENP7 inh; purified caspase-3, Z-DEVD-aminoluciferin luminescence, 60 min; inhibition, % at 12.5 µM;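 active means mean inhibition above about 50%, limit read from the data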;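 further: plate controls were enzyme with DMSO for no effect and wells without caspase-3 for full effect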
Target sequence (P42574 28-227 limits assumed): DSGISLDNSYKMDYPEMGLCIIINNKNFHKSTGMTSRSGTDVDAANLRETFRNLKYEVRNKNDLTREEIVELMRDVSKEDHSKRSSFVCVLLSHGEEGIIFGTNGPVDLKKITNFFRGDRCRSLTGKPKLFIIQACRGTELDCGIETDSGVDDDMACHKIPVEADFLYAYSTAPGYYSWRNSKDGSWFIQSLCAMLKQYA
SENP luc ctr – counter-screen for SENP inhibitors: luminescence interference; shares compounds with SENP7 inh; Pre-incubated SENP8/Z-RLRGG-aminoluciferin, luciferase luminescence interference; inhibition, % at 12.5 µM; hit rate 39% among 6,200;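 active means mean inhibition above about 50% when retested at one dose, limit read from the data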;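 further: plate controls were DMSO wells with completed reaction for no effect and substrate without enzyme for full effect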
An asterisk follows results filed as active; i = inactive; / = not tested or not shown. In the library only some 3% were active in any assay of this set; here they are far more common.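 How the source made its calls, unless noted: active means mean inhibition above about 50% in the one-dose retest (limit read from the data); inactive means the rest.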

SMILES	SENP6 inh	SENP8 block-1	TRAIL sens C8	PPC-1+TRAIL kill	SENP7 inh	SENP8 block-2	SENP8 conf	SENP6 confirm	SENP7 confirm	Casp3 select	SENP luc ctr
O=C(Nc1ccc2c(c1)OCCO2)c1c(Cl)cccc1Cl	/	/	-11.4	/	/	17.1	/	/	/	/	/
Cc1ccc(C)c(N=Nc2nc3ccccc3n2C)c1	78.9*	64.6*	48.3	28.8	86.6*	20.7	90.2*	83.8*	99.5*	63.4*	93.6*
C[C@H](CO)N1C[C@H](C)[C@@H](CN(C)C(=O)C2CCCCC2)OCc2cn(nn2)CCCC1=O	/	/	-14.1	/	/	17.4	/	/	/	/	/
O=C(c1cc(C2CC2)nn1-c1ccccc1)N1CCN(S(=O)(=O)c2ccccc2F)CC1	/	/	-0.9	/	/	17.8	/	/	/	/	/
Cc1c(Cl)cccc1NC(=O)Nc1cc(C(C)(C)C)on1	-13.7	1.8	8.6	/	3.3	4.3	/	/	/	/	/
COc1ccc(/C=N/Nc2cc(C)nc(N)n2)cc1	-23.3	-7.0	11.5	23.0	3.2	5.2	/	/	/	/	/
Cc1ccc(O)c(N/C=C/C(=O)c2ccc(F)cc2)c1	82.4*	79.6*	60.2*	/	68.4*	-39.9	61.1*	79.7*	95.3*	67.1*	22.1
Cc1ccc(C(=O)O/N=C2\CCCc3ccccc32)cc1	97.2*	90.1*	32.0	19.3	97.4*	12.2	71.6*	98.5*	102.7*	84.6*	12.4
C/C(=N\NC(=O)c1cccs1)c1ccc2ccccc2c1	-10.6	-8.8	12.9	/	-5.2	-1.8	/	/	/	/	/
COC(=O)CCC(=O)N1CN2CN(C(=O)CCC(=O)OC)CC([N+](=O)[O-])(C2)C1	94.8*	-0.3	-12.6	27.4	8.5	19.2	-26.5	-20.7	-11.2	-11.0	-7.7
Clc1cccc(-c2ccc(-c3nc4ccccn4c3NCc3ccccc3)cc2)c1	-0.4	64.8*	36.4	/	53.4*	i	36.4	48.8	71.1*	43.0	8.1
Cc1ccc(C)c(Nc2nc(N)c3ccccc3n2)c1	58.3*	46.2	35.4	24.3	48.9	-118.8	26.6	29.9	74.7*	64.7*	44.3
CSc1ncc(CO)n1Cc1ccccc1	26.7	6.4	-13.0	22.4	-10.8	8.2	/	/	/	/	/
Cc1ccc(C(=O)Nc2sc3c(c2C(=O)O)CCCC3)o1	89.2*	91.4*	31.2	/	75.0*	-466.4	95.0*	94.5*	100.7*	95.5*	92.3*
Cc1c(NC(=O)c2ccc(NC(=O)C3CC3)cc2)cccc1C(=O)O	53.4*	27.0	4.0	/	56.8*	8.2	47.9	43.5	76.9*	14.6	34.8
O=C(O)c1cccc(-n2c(-c3cnccn3)n[nH]c2=S)c1	6.1	6.6	1.9	26.0	1.8	11.6	/	/	/	/	/
COc1ccc(C(=O)O/N=C(\N)c2cccc(C)c2)cc1OC	30.6	5.6	1.9	/	29.3	6.4	/	/	/	/	/
COc1cccc(NC(=O)c2ccc3c(c2)CCCC3)c1	98.5*	96.4*	64.9*	/	100.0*	3.9	98.5*	99.0*	102.4*	96.6*	93.6*
O=c1cc(-c2ccc(Cl)cc2)[nH]c2ccccc12	-13.8	-4.9	/	8.1	-0.7	/	/	/	/	/	/
Cc1c(C(=O)/C=C/c2cccs2)oc2ccc(F)cc12	51.6*	2.2	12.1	17.7	-13.2	19.5	28.4	13.5	11.2	-3.7	21.0
Oc1[nH]c2ccccc2c1N=Nc1ccc(F)cc1	78.3*	68.8*	16.7	27.3	89.2*	23.2	-17.6	64.5*	66.9*	25.7	-5.5
Clc1ccccc1-c1nc(-c2cccnc2)no1	83.7*	64.5*	34.4	23.5	80.9*	29.6	9.4	72.4*	92.7*	76.9*	64.0*
Cc1ccc(-n2nc(C)c(C(=O)Nc3cccc(C(=O)NC4CC4)c3)n2)c(C)c1	-13.0	-8.7	18.1	/	8.1	10.3	/	/	/	/	/
CCCOc1ccc(C(=O)Nc2cccnc2)cc1	69.8*	37.4	4.2	/	68.8*	0.1	53.8*	51.5*	85.7*	82.7*	68.6*
Cc1ccc(-c2csc(Nc3ccccn3)n2)cc1	91.4*	87.2*	62.1*	/	88.9*	4.0	92.2*	92.1*	98.1*	68.7*	77.1*
SMILES	SENP6 inh	SENP8 block-1	TRAIL sens C8	PPC-1+TRAIL kill	SENP7 inh	SENP8 block-2	SENP8 conf	SENP6 confirm	SENP7 confirm	Casp3 select	SENP luc ctr
Cn1nc(C(=O)Nc2ccc(S(=O)(=O)N3CCOCC3)cc2)c2ccccc2c1=O	-16.8	-15.1	1.4	6.7	-3.8	4.8	/	/	/	/	/
CCCCCN(C(=O)CCC(=O)OCC(=O)c1ccc(C(C)CC)cc1)c1c(N)n(CCCC)c(=O)[nH]c1=O (stereo not drawn)	-2.5	1.4	27.8	/	-1.4	11.7	/	/	/	/	/
CC(C)OCCCNC(=O)c1cc2c(s1)CS(=O)(=O)C2	4.5	-0.3	5.2	15.0	97.8*	8.5	6.7	8.3	5.0	1.1	0.8
CC(=O)NC1Sc2ccccc2N=C1c1ccccc1 (stereo not drawn)	88.9*	84.1*	15.2	19.3	84.6*	-69.7	-2.2	68.6*	97.4*	65.6*	30.7
COc1ccc(NC(=O)Nc2nc(C(N)C3CCCCC3)cs2)cc1 (stereo not drawn)	/	/	14.2	/	/	16.1	/	/	/	/	/
NC(=O)c1cc[n+](CC(=O)c2ccc(NC(=O)c3ccccc3)cc2)cc1	8.1	2.1	-2.3	9.2	5.6	11.7	/	/	/	/	/
Oc1c(Br)cc(/C=N/Nc2nncc3ccccc23)cc1Br	71.7*	68.8*	/	/	17.5	/	8.4	11.2	-0.6	6.7	-0.1
Cc1ccc(S(=O)(=O)Oc2cccc(/C=N/n3cnnc3)c2)cc1	3.9	4.1	9.0	17.8	-4.0	6.2	/	/	/	/	/
CCN1C=C(C(=O)c2ccccc2)C(=O)CC1	/	/	-12.4	/	/	-2.2	/	/	/	/	/
OC(c1cc(Cl)cc(Cl)c1)c1ncc(-c2cccc(F)c2)[nH]1 (stereo not drawn)	/	/	-1.9	/	/	8.1	/	/	/	/	/
Cc1ccc(O)c(C(=O)/C=C/c2ccc3c(c2)OCCCO3)c1	30.6	3.1	15.9	42.3	-10.9	14.4	/	/	/	/	/
C=C(C)c1sc(-c2ccc(Cl)cc2)nc1C	70.1*	49.7	-4.0	/	39.4	-254.7	-6.8	40.6	85.4*	33.1	3.7
CCc1c(C)nn(C(=O)/C(C#N)=C\N(C)C)c1C	5.0	-0.1	3.2	-2.1	1.2	2.6	/	/	/	/	/
COc1ccc(NC(=O)C2c3ccccc3OCC(=O)N2Cc2ccco2)cc1 (stereo not drawn)	/	/	-13.3	/	/	7.7	/	/	/	/	/
N#CCc1ccc(OC(=O)c2cccnc2Cl)cc1	5.4	14.9	30.8	/	0.9	11.7	/	/	/	/	/
